Test [1] in a line: qHTS assay for small molecule antagonists of retinoid X receptor alpha signaling (AID 588546; active means well fitted inhibition curve with a large enough effect in the signal ratio, with a control signal flat, not every such curve was filed as active; the % refers to the signal ratio; further: potency means the concentration at half of the fitted maximal effect;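 on max response: cells stimulated with 9-cis-retinoic acid as agonist; on the % scale 0 is the no-effect control and ±100 the full control effect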). To be noted: HEK293T RXRa-UAS-bla, beta-lactamase ratio, antagonist mode; measured here: W530 green channel, cytotoxicity proxy. The method in brief: (§1)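 Beta-lactamase reporter inhibition, read as CCF4 fluorescence ratio (ex 405, em 460/530 nm) after 2 h at RT. HEK293T UAS-bla cells, 2500/well, were stimulated with 9-cis-RA at 500 or 100 nM final alongside test compound for 18 h at 37 C.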

For test [2], the target named is Retinoic acid receptor RXR-alpha (Homo sapiens) (UniProt P19793). Described as above. To be noted: HEK293T RXRa-UAS-bla, beta-lactamase ratio, antagonist mode. The procedure, abridged:
as §1

The target in test [3] is Thyroid hormone receptor beta (Homo sapiens) (UniProt P10828). Nature of the test: qHTS assay for small molecule antagonists of thyroid hormone receptor beta signaling (AID 588547; active means well fitted inhibition curve with a large enough effect in the signal ratio, with a control signal flat, not every such curve was filed as active; the % refers to the signal ratio; further: potency means the concentration at half of the fitted maximal effect;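 on activity change % (negative = inhibition): cells stimulated with 0.4 nM T3 agonist during compound exposure; on the % scale 0 is the no-effect control and ±100 the full control effect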). To be noted: TR-UAS-bla HEK293, beta-lactamase ratio, antagonist mode, 18 h. The procedure, abridged: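 TR-UAS-bla GripTite HEK293 cells in 2% charcoal/dextran FBS medium were preincubated 4 h at 37 C, given compound (0.59 nM to 92 uM) plus 0.4 nM T3 (final) for 18 h, then CCF4 for 2 h at RT; Hill fit gave IC50.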
Chain of Thyroid hormone receptor beta (Homo sapiens) (P10828 whole entry, looked up): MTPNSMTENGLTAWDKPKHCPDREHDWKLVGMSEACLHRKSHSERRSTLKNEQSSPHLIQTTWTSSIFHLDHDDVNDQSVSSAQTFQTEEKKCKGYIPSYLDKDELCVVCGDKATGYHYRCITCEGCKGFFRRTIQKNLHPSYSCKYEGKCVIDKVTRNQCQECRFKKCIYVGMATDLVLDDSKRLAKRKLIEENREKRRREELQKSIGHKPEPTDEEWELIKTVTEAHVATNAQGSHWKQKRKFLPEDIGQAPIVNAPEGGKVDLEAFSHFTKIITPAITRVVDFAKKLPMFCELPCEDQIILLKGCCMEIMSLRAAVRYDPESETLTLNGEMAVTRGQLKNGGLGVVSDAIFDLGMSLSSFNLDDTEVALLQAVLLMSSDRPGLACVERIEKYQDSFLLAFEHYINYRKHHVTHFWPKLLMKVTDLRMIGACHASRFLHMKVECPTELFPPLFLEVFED
A general note: Quantitative high-throughput screening tests each substance at several concentrations.

Test [4] concerns the target Voltage-gated inwardly rectifying potassium channel KCNH2 (Homo sapiens) (UniProt Q12809). Nature of the test: qHTS Assay for Small Molecule Inhibitors of the Human hERG Channel Activity (AID 588834).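 Further: lower thallium flux fluorescence means stronger hERG block; nearly all actives have a fitted effect of over 50% in size.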 Further: potency means the concentration at half of the fitted maximal effect. The method in brief: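 Cells were infected with hERG-BacMam virus for 4 hrs at room temperature, grown overnight, then seeded at 2000/well. After dye loading and roughly 10 min compound treatment, thallium influx was triggered and fluorescence recorded.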

A short description of test [5]: S16 Schwann cell PMP22 intronic element firefly luciferase assay (AID 624032). Further: nearly all actives have a fitted effect of over 30% in size. Further: potency means the concentration at half of the fitted maximal effect. The procedure, abridged: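 Rat S16 Schwann cells stably carrying a PMP22 intronic element-driven Fluc reporter were seeded overnight, then exposed to compounds for 24 h at 37 °C. Luminescence was normalized to PTC124 (positive control) and DMSO (0% activity).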
Test [6] in a line: S16 Schwann cell PMP22 intronic element beta-lactamase assay (AID 624044; calls by dose curve;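 further: 0% = DMSO and -100% = potassium clavulanate positive control; nearly all actives have a fitted effect of over 15% in size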). To be noted: S16 rat Schwann cells, PMP22 element beta-lactamase FRET, 24 h; ratio activity, negative = inhibition: at 38.3 µM (top of the series). The method in brief: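 Beta-lactamase reporter under a PMP22 intronic regulatory element in stable S16 rat Schwann cells; 24 h compound exposure. 460 nm blue signal normalized between DMSO (0%) and potassium clavulanate, with 535 nm FRET tracking viability; curves classed by r2 and response.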

Test [7] is described as follows: S16 Schwann cell viability assay (CellTiter-Glo assay) (AID 624031). Further: nearly all actives have a fitted effect of over 70% in size. Further: potency means the concentration at half of the fitted maximal effect. The procedure, abridged:
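This viability control uses native rat S16 Schwann cells grown in DMEM plus 10% FBS. After a 24 h compound treatment at 37 °C, CellTiter-Glo luminescence reports ATP content, scaled against DMSO-treated and cell-free wells.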

Test [8] deals with Luciferin 4-monooxygenase (Photinus pyralis) (UniProt P08659). Nature of the test: Biochemical firefly luciferase enzyme assay for NPC (AID 624030).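 Further: purified P. pyralis luciferase at 10 nM with luciferin and ATP substrate; 0% = DMSO and -100% = full luciferase inhibition by PTC124 control; nearly all actives have a fitted effect of over 70% in size.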 The method in brief:
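Counter-screen for direct inhibition of the luciferase enzyme by approved-drug library compounds, run at 10 nM enzyme in 50 mM Tris acetate (final). Luminescence was read within 5 min of enzyme-buffer addition and normalized to PTC124 versus DMSO (0%).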

Test [9] deals with Glutaminase kidney isoform, mitochondrial (Homo sapiens) (UniProt O94925). The test is described as follows: qHTS for Inhibitors of Glutaminase (GLS): LOPAC Validation (AID 624146).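 Further: glutamate product detected by oxidase and peroxidase coupled Amplex red fluorescence gain; on the % scale 0 is the no-effect control and ±100 the full control effect; nearly all actives have a fitted effect of over 60% in size.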 The procedure, abridged: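 Enzyme dispensed in phosphate buffer (45 mM, pH 8.2, 0.02% Tween-20), compounds pinned in, then 1 mM L-glutamine solution and the glutamate oxidase–HRP–Amplex Red mix added; fluorescence read immediately and again after 30 min at room temperature.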
Chain of Glutaminase kidney isoform, mitochondrial (Homo sapiens) (O94925 whole entry, looked up, canonical isoform): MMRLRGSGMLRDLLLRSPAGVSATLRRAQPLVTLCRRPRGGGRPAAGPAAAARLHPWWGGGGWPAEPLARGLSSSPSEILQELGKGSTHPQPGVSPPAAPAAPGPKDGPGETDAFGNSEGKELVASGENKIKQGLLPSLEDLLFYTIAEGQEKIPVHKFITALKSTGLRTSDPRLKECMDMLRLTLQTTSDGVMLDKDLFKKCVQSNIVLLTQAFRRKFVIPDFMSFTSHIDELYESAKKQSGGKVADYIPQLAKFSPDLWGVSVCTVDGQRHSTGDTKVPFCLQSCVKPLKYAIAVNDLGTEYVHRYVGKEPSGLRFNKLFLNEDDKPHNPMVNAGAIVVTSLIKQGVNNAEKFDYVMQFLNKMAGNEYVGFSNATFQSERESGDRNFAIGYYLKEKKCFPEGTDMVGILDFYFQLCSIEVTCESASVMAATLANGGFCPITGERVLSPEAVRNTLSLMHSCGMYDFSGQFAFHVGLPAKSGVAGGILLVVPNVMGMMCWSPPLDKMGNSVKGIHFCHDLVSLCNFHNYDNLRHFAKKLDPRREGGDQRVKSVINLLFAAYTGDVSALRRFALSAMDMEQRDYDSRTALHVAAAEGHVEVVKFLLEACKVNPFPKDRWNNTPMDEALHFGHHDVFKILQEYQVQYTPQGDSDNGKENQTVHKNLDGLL

Test [10] in a line: qHTS of Trypanosoma Brucei Inhibitors: LOPAC Validation (AID 624147). Further: 0% is about no effect. The method in brief:
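Screened from lowest to highest concentration, compounds were pinned into TbPYK/substrate mixtures, and ADP (130 uM final) was added. Plates sat at room temperature for 45 min prior to Kinase-Glo Plus detection by luminescence.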

Structures are written as SMILES. Where “and” joins values, the source holds several entries; their conditions need not be identical. Equal values may be shown once. Results filed as inconclusive are left out. Calls of active or inactive are those of the source. Unless noted, the call rests on the fitted dose curve; in most records, active means well fitted curve in the direction sought with a large enough effect; inconclusive means small, poorly fitted or top-dose-only effect, or another doubt; inactive means no such curve, though single readings can be large; an effect the other way counts as inactive or inconclusive.

Chain of Voltage-gated inwardly rectifying potassium channel KCNH2 (Homo sapiens) (Q12809 whole entry, looked up): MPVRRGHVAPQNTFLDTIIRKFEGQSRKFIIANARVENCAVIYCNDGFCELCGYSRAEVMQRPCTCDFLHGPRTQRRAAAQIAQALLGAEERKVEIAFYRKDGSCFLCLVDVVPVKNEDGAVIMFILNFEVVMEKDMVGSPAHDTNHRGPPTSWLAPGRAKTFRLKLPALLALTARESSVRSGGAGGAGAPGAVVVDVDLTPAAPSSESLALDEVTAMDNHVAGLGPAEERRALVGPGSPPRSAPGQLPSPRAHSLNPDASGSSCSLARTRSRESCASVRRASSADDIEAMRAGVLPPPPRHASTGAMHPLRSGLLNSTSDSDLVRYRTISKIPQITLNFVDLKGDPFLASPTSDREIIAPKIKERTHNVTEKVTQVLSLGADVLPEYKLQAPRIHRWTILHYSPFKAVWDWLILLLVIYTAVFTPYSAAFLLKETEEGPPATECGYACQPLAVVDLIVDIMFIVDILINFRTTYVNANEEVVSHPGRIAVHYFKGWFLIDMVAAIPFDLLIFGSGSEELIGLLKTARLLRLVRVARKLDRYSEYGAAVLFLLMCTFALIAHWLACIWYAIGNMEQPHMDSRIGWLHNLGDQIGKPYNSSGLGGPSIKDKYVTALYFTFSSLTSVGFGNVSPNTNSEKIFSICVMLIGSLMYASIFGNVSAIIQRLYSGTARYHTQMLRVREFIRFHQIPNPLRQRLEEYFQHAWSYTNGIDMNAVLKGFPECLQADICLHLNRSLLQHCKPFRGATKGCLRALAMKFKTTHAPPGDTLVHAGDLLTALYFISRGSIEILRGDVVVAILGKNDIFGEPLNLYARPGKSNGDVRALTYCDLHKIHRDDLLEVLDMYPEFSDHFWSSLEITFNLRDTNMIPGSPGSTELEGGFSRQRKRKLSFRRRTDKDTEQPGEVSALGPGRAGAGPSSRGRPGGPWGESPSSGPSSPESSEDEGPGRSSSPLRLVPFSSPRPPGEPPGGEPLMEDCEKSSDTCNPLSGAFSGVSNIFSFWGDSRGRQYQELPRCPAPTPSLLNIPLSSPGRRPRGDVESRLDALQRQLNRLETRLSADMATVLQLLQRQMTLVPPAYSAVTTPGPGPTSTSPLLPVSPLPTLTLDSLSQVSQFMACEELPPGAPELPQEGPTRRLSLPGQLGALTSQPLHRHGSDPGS
Chain of Luciferin 4-monooxygenase (Photinus pyralis) (P08659 whole entry, looked up): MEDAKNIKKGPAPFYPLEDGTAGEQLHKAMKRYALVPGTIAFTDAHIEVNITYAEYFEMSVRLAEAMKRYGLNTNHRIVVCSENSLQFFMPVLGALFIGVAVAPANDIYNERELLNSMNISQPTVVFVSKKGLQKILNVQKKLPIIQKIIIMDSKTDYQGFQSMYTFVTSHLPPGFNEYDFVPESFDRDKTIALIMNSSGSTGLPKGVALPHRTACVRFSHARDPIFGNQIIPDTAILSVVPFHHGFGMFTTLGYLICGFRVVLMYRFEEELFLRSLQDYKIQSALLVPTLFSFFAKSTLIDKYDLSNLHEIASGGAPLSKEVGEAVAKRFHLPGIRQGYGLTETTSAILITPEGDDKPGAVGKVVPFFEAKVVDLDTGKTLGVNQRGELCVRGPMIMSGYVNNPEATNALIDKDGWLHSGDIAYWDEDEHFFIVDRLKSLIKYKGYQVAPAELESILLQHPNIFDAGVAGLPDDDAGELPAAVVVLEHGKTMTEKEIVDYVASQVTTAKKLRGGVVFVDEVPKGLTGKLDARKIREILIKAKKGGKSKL
Chain of Retinoic acid receptor RXR-alpha (Homo sapiens) (P19793 whole entry, looked up): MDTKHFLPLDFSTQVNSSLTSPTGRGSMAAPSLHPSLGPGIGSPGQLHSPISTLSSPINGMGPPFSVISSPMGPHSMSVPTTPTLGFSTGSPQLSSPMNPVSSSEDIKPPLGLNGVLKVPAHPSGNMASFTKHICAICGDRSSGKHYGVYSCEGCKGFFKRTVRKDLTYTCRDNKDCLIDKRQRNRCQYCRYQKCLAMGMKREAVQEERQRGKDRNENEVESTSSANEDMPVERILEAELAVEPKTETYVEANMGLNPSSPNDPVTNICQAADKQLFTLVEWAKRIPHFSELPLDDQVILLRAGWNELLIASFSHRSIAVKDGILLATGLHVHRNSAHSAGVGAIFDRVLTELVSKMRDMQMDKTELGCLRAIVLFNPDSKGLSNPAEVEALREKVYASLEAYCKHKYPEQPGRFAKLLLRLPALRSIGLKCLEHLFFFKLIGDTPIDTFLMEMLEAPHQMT

For the compound `CN(C)C(=S)SC(=S)N(C)C`, the max response in test [1] is 5.78%; in test [2], -27.1% (inactive). Also, the activity change % (negative = inhibition) in test [3] is 10.8% (inactive). In [4], the Potency result is “inactive”.

Regarding `NC(=O)c1cc[n+](CC2=C(C(=O)[O-])N3C(=O)[C@@H](NC(=O)Cc4cccs4)[C@H]3SC2)cc1`, the Potency result in [4] is “inactive”.

For `CN1CCCC(CC2c3ccccc3Sc3ccccc32)C1` (stereo not given), the Potency in [4] was 4.47 µM (active).

For `C[C@]12C=CC(=O)C=C1CC[C@@H]1[C@@H]2[C@@H](O)C[C@@]2(C)[C@H]1CC[C@]2(O)C(=O)CO`, in test [4], the Potency entry was “inactive”.

Take `O=C1OC(c2ccc(O)cc2)(c2ccc(O)cc2)c2ccccc21`: the max response is 6.51% in [1] and -28% (inactive) in [2]. For the same compound, the activity change % (negative = inhibition) in test [3] is -18.5% (inactive) and 8.75% (inactive). Moreover, the Potency in test [4] was 15.8 µM (active); in test [5], 25.6 µM (active). Further, the Potency result in [6] is “inactive”.

With `COc1cccc2c1C(=O)c1c(O)c3c(c(O)c1C2=O)C[C@@](O)(C(C)=O)C[C@@H]3O[C@H]1C[C@H](N)[C@H](O)[C@H](C)O1`, the max response in [1] was -11.9%. The Potency was 5.62 µM (active) in test [2] and 5.01 µM (active) in test [3]. Besides, the Potency entry in test [4], in test [7] and in test [5] was “inactive” each time.

For the compound `NC[C@H]1O[C@H](O[C@H]2[C@H](O[C@@H]3O[C@H](CO)[C@@H](O)[C@H]3O)C(O)[C@H](N)C[C@@H]2N)[C@H](N)[C@@H](O)[C@@H]1O` (stereo not given in full), in test [4], the Potency entry is “inactive”.

Turning to `CC(=O)Oc1ccc(C(c2ccc(OC(C)=O)cc2)c2ccccn2)cc1`, the activity change % (negative = inhibition) in [3] was 5.36% (inactive). Also, the Potency entry in test [4], in [8] and in [7] was “inactive” each time.

For the compound `O=C(OCC(O)CO)c1ccccc1Nc1ccnc2cc(Cl)ccc12` (stereo not given), the Potency entry in test [4] is “inactive”.

In the case of `CCOC(=O)[C@H](CCc1ccccc1)N[C@@H](C)C(=O)N1Cc2ccccc2C[C@H]1C(=O)O`, the Potency entry in [4] is “inactive”.

For the compound `C[C@@H]1CN(CCCn2c3ccccc3c3ccccc32)C[C@H](C)N1`, the Potency was 10 µM (active) in [4], 32.2 µM (active) in [7] and 36.1 µM (active) in test [5]. Also, the Potency entry in [8] and in test [6] was “inactive” in each case.

On to `C1CCc2nnnn2CC1`, for which the Potency entry in test [4], in [8], in [7], in test [5], in test [6] and in [9] was “inactive” throughout. Also, in test [10], the outcome was inactive.

Regarding `CN=C(NC#N)Nc1ccc(C2=NNC(=O)CC2C)cc1` (stereo not given), the Potency entry in test [4], in test [8], in test [7] and in test [5] was “inactive” throughout.

`CC(C)(CO)[C@@H](O)C(=O)NCCCO`: the Potency entry in test [4], in [8], in test [7] and in [5] was “inactive” each time.

Take `CCN(CC)C(=O)/C(C#N)=C/c1cc(O)c(O)c([N+](=O)[O-])c1`: the Potency entry in test [4], in [8], in [7] and in [5] was “inactive” throughout.

Take `C[C@]12CCC(=O)C=C1CC[C@H]1[C@@H]3CC[C@](O)(C(=O)CO)[C@@]3(C)C[C@H](O)[C@@]12F`: the Potency result in test [4], in test [8], in test [7] and in [5] was “inactive” each time.

For `c1ccc(-c2ccc(C(c3ccccc3)n3ccnc3)cc2)cc1` (stereo not given), the Potency in [4] is 12.6 µM (active). The Potency result in test [8], in test [7], in test [5] and in test [6] was “inactive” each time.

With `CC(=O)OCC(=O)[C@@]1(OC(C)=O)[C@@H](C)C[C@H]2[C@@H]3C[C@H](F)C4=CC(=O)C=C[C@]4(C)[C@@]3(F)[C@@H](O)C[C@@]21C`, the Potency entry in test [4], in [8], in test [7] and in test [5] was “inactive” throughout.

As for `CCC(=O)c1c(O)cc(O)cc1O`, the Potency result in test [4], in [8], in test [7] and in [5] was “inactive” throughout.

As for `CC(C)(C(=O)c1cccnc1)c1cccnc1`, the Potency entry in test [4], in [8], in [7], in test [5] and in test [6] was “inactive” throughout.

With `CCCCC1=NC2(CCCC2)C(=O)N1Cc1ccc(-c2ccccc2-c2nn[nH]n2)cc1`, the Potency result in test [4], in test [8], in test [7], in test [5] and in [6] was “inactive” in each case.

On to `CN(C)CCCOc1nn(Cc2ccccc2)c2ccccc12`, for which the Potency in test [4] is 5.01 µM (active). Moreover, the Potency result in test [8], in test [7], in [5] and in [6] was “inactive” throughout.

Regarding `CCCCCC=CCC=CCCCCCCCC(=O)OCC`, the Potency result in test [4], in test [8], in test [7], in test [5] and in [6] was “inactive” throughout.

As to `CCN(CC)C(=O)N1CCN(C)CC1`, the Potency entry in [4], in test [8], in [7] and in test [5] was “inactive” throughout.

With `CN1C2CCC1CC(OC(=O)c1c[nH]c3ccccc13)C2` (stereo not given), in test [4], the Potency is 11.2 µM (active) and 5.62 µM (active). In addition, the Potency result in test [8], in test [7], in test [5], in [6] and in test [9] was “inactive” in each case. For the same compound, the call in test [10] was inactive.

As for `Cc1c(C(C)C)c(=O)n(-c2ccccc2)n1C`, the Potency result in test [4], in test [8], in test [7] and in test [5] was “inactive” throughout.

As to `CCCCCCCCCCCCCCCCOP(=O)([O-])OCC[N+](C)(C)C`, the Potency entry in test [4], in test [8], in test [7] and in [5] was “inactive” each time.

Consider `Cc1ccnc(NS(=O)(=O)c2ccc(N)cc2)n1`, for which the Potency result in test [4], in [8], in [7] and in test [5] was “inactive” in each case.

Regarding `Cc1ncc(CSSCc2cnc(C)c(O)c2CO)c(CO)c1O`, the Potency entry in [4], in test [8], in [7], in [5] and in test [6] was “inactive” each time.

Source of the values: PubChem BioAssay (NCATS).
